Laboratory results published in PubChem BioAssay (NCATS).
Records with an inconclusive call do not appear. Calls of active or inactive are those of the source. Unless noted, calls come from the whole dose curve; as a rule, active = well fitted curve in the direction sought with a large enough effect; inconclusive = small, poorly fitted or top-dose-only effect, or another doubt; inactive = no such curve, though single readings can be large; an effect the other way counts as inactive or inconclusive.

Tests used:
[1] = UWB1.289 Cancer Cell Toxicity qHTS against the NCATS CANVASS Library (AID 1347347); settings: UWB1.289 viability, CellTiter-Glo luminescence, 72 h; series mostly up to 38.3 µM; note: % is set by controls: 0 for no effect and ±100 for the full control effect; nearly all actives have a fitted effect of over 60% in size
Procedure, shortened: (§1)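 1000 cells/well; 4 h settle; 11-pnt titration; 72 h, 37 degrees C, 5% CO2; CellTiter-Glo, 15min RT; luminescence read.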

[2] = SW1088 Cancer Cell Toxicity qHTS against the NCATS CANVASS Library (AID 1347350); settings: SW1088 viability, CellTiter-Glo luminescence, 72 h; series mostly up to 38.3 µM; note: nearly all actives have a fitted effect of over 75% in size
Procedure, shortened: as §1

[3] = U-118MG Cancer Cell Toxicity qHTS against the NCATS CANVASS Library (AID 1347351); settings: U-118MG viability, CellTiter-Glo luminescence, 72 h; series mostly up to 38.3 µM; note: % is set by controls: 0 for no effect and ±100 for the full control effect
Procedure, shortened: as §1

[4] = A2780 Cisplatin Sensitive Ovarian Cancer Cell Toxicity qHTS against the NCATS CANVASS Library (AID 1347353); settings: A2780 ovarian cancer viability, ATPLite luminescence, 72 h; series mostly up to 46.1 µM; note: nearly all actives have a fitted effect of over 60% in size
Procedure, shortened: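 Seventy-two-hour exposure of cisplatin-sensitive A2780 ovarian cells to an 11-concentration qHTS series; cytotoxicity is inferred from loss of ATPLite luminescence. Bortezomib titration served as positive control.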

[5] = HEK293 18hr Apoptosis Induction qHTS against the NCATS CANVASS Library (AID 1347357); settings: HEK293 caspase-3/7 Caspase-Glo luminescence; series mostly up to 46.1 µM; note: 0% is about no effect
Procedure, shortened: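 Caspase-Glo 3/7 luminescence (15 min, room temperature) measured apoptosis after an 18-hour, 37 degrees C exposure of HEK293 cells (500 cells/well) to compounds in 11 points.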

[6] = HPAF-II 12hr Apoptosis Induction qHTS against the NCATS CANVASS Library (AID 1347358); settings: HPAF-II caspase-3/7 Caspase-Glo luminescence; series mostly up to 46.1 µM; note: 0% is about no effect
Procedure, shortened: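 Apoptosis in HPAF-II pancreatic cancer cells is scored as caspase 3/7 luminescence following a 12-hour exposure to an 11-point compound series.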

[7] = KB-3-1 Cancer Cell Toxicity qHTS against the NCATS CANVASS Library (AID 1347366); settings: KB-3-1 viability, CellTiter-Glo luminescence, 72 h; series mostly up to 46.1 µM; note: nearly all actives have a fitted effect of over 75% in size
Procedure, shortened: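 CellTiter-Glo luminescence measured viability after 72 h at 37C. KB-3-1 cells were seeded at 500 per well in DMEM/10% FBS.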

[8] = MCF7 Cancer Cell Toxicity qHTS against the NCATS CANVASS Library (AID 1347369); settings: MCF7 viability, ATP luminescence (CellTiter-Glo), 72 h; series mostly up to 46 µM
Procedure, shortened: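 Cytotoxicity was measured as CellTiterGlo luminescence (ATP) after 72 h at 37 °C. The cells were MCF7 at 500 per well, with an 11-point compound concentration series.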

[9] = target: Nuclear receptor subfamily 1 group I member 3 (Homo sapiens) (UniProt Q14994); test: qHTS for Constitutive Androstane Receptor (CAR) Antagonist screened against the NCATS CANVASS Library (AID 1347372); settings: HepG2-hCAR-CYP2B6 luciferase, CITCO-stimulated antagonist mode; series mostly up to 46.1 µM;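 note: cells stimulated with 50 nM CITCO agonist so inhibition reflects antagonism; luciferase from CYP2B6 promoter reporter driven by hCAR in HepG2 cells; % is set by controls: 0 for no effect and ±100 for the full control effect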
Procedure, shortened: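 HepG2-CYP2B6-hCAR double-stable cells plated, 4hr attach; cpd pin-transferred; CITCO 50 nM final; 24hr 37C/5% CO2; CellTiter-Fluor 1hr (fluorescence), then ONE-Glo luminescence.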

[10] = target: Nuclear receptor subfamily 1 group I member 3 (Homo sapiens) (UniProt Q14994); test: qHTS for Constitutive Androstane Receptor (CAR) Agonist screened against the NCATS CANVASS Library (AID 1347373); settings: HepG2-hCAR-CYP2B6 luciferase reporter, ONE-Glo luminescence; series mostly up to 46.1 µM;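 note: every well also contained 1.5 µM PK11195 alongside the test compound; 0% is about no effect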
Procedure, shortened: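 CAR agonism is scored as CYP2B6-promoter luciferase induction in a double-stable transfected HepG2 line, where 1.5uM PK11195 is included in each well. Compounds were tested over a 24hr exposure.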

[11] = qHTS for H2AX Agonists against the NCATS CANVASS Library (AID 1347378); settings: CHO-K1 H2AX phosphorylation, HTRF TR-FRET, 3 h; series mostly up to 76.9 µM; note: 0% is about no effect
Procedure, shortened: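 Phospho-H2AX (S139) in CHO-K1 lysates measured by HTRF, reported as 665/615 nm emission ratio after 24 hr antibody incubation at room temperature. Cells were first treated with a compound series for 3 hr at 37C (0.76% DMSO final).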

[12] = Inflammasome Signaling qHTS Counterscreen: IL-1-beta AlphaLISA counterscreen against the NCATS CANVASS Library (AID 1347381); settings: Purified IL-1beta AlphaLISA signal interference counterscreen; series mostly up to 57.5 µM;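 note: cell-free check with purified IL-1β in medium and no THP-1 cells; 0% is about no effect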
Procedure, shortened: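 To flag interference with the AlphaLISA read-out, a known amount of purified IL-1-beta (4 pg) replaced cell supernatant. Detection used anti-IL-1-beta acceptor beads, biotinylated antibody and streptavidin donor beads at room temperature.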

[13] = Cytotoxicity qHTS for assessment of Hepg2 cells membrane integrity screened against the NCATS CANVASS Library (AID 1347387); settings: HepG2 LDH release (CytoTox-ONE) fluorescence, 5 h; series mostly up to 46.1 µM
Procedure, shortened: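 Fluorescence proportional to lysed-cell number, from LDH leaking out of HepG2 cells exposed 5 hr at 37C to 0.59 nM - 46 uM compound (11-point qHTS), is measured after 10 min with CytoTox-ONE.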

[14] = qHTS assay for small molecule disruptors of mitochondrial membrane potential screened against the NCATS CANVASS Library (AID 1347389); settings: HepG2 mitochondrial membrane potential, m-MPI red/green ratio, 1.5 h; series mostly up to 46.1 µM; note: % is set by controls: 0 for no effect and ±100 for the full control effect; nearly all actives have a fitted effect of over 60% in size
Procedure, shortened: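 Compounds tested in 11-point qHTS series on HepG2 cells for 1 hr; membrane-potential dye added for 30 min at 37C. Lower red-to-green ratio indicates loss of potential.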

[15] = Secretion counterscreen for inhibitors of the SERCaMP assay screened against the NCATS CANVASS Library (AID 1347390); settings: SH-SY5Y constitutive GLuc secretion, luminescence, 20 h; series mostly up to 76.6 µM;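 note: light from luciferase secreted into medium read as a measure of general secretion; % is set by controls: 0 for no effect and ±100 for the full control effect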
Procedure, shortened: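 Counterscreen for secretory-pathway interference: after 4 h attachment, SH-SY5Y-GLuc cells were exposed 20 hours to compounds (final 0.001 - 77 uM), then coelenterazine added and GLuc luminescence recorded; Brefeldin A served as control.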

[16] = qHTS for activators of dead-cell proteases activity screened against the NCATS CANVASS Library (AID 1347392); settings: HepG2 cytotoxicity, dead-cell protease luminescence, 5 h; series mostly up to 46.1 µM;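 note: luminescence from protease leaking out of membrane-damaged cells cleaving impermeant substrate; 0% is about no effect; rising signal means more cytotoxicity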
Procedure, shortened: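 Compounds are pin-transferred onto attached HepG2 cells, giving 11 final concentrations. After 5 h at 37C, AAF-aminoluciferin reagent is added and luminescence is recorded at room temperature.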

[17] = Vero-766 cells viability qHTS against the NCATS CANVASS Library: Counterscreen for Zika virus inhibition assay (AID 1347394); settings: Vero 766 viability, CellTiter-Glo luminescence, 72 h; series mostly up to 46.1 µM; note: % is set by controls: 0 for no effect and ±100 for the full control effect; nearly all actives have a fitted effect of over 60% in size
Procedure, shortened: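 CellTiter Glo luminescence measured cytotoxicity after 72 h at 37C in uninfected Vero 766 cells, plated at 1000 cells/well. Compounds were applied in an 11-point series. Wells without cells defined 100% inhibition.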

[18] = Viability qHTS for inhibitors of the SERCaMP assay screened against the NCATS CANVASS Library (AID 1347400); settings: SH-SY5Y SERCaMP cells viability, CellTiter-Glo, 48 h; series mostly up to 92.2 µM; note: % is set by controls: 0 for no effect and ±100 for the full control effect; nearly all actives have a fitted effect of over 70% in size
Procedure, shortened: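 Cytotoxicity counter-screen: ATP content (CellTiter-Glo luminescence) of SH-SY5Y-GLuc SERCaMP MJH297 cells after 48 h at 37C with compounds in an 11-point qHTS series.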

[19] = Redox Reaction Profiling qHTS: Assay Interference Panel against the NCATS CANVASS Library (AID 1347401); settings: resazurin-DTT redox cycling, fluorescence, 15 min; series mostly up to 57.1 µM;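 note: 100% = activation by 2 µM chloranil control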
Procedure, shortened: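 Cell-free redox surrogate: 5 uM resazurin + 200 uM DTT, 50 mM HEPES pH 7.3/50 mM NaCl; cpds pinned, 11-pt qHTS; Ex525/Em598 read t0 and t=15 min, dark.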

[20] = NFAT Signaling Pathway (AID 444; active = well fitted curve in either direction with a large enough effect, not every such curve was filed as active;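 note: carbachol stimulus at about its EC50 of 1 µM final; % is set by controls: 0 for no effect and ±100 for the full control effect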); settings: Jurkat NFAT-bla M1, carbachol, beta-lactamase ratio, 5 h; at 17.2 µM (top of the series)
Procedure, shortened: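 Read-out: CCF4 FRET ratio (460 nm/530 nm) after 1 h RT dye loading, used for %activity and AC50 from titration series. Cells: Jurkat NFAT-β-lactamase/M1 line, treated with compound plus 1 uM carbachol for 5 h, 37 °C.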

Nuclear receptor subfamily 1 group I member 3 (Homo sapiens), sequence (Q14994 whole entry, looked up): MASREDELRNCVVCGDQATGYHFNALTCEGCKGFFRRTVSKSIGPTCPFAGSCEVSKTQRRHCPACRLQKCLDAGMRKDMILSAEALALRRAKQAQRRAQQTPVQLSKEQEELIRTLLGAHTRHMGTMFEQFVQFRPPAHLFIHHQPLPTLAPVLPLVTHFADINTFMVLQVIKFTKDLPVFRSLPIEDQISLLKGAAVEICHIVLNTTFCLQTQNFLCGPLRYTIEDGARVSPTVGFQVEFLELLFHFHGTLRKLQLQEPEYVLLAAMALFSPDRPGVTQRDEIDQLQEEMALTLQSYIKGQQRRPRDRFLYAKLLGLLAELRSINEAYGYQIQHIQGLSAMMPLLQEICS

COC(=O)C1=C2Nc3ccccc3[C@@]23CCN2CC(C(C)=O)C1C[C@H]23 (stereo partly specified)
inactive: Potency [1] | Potency [2] | Potency [3] | Potency [4] | Potency [5] | outcome [6] | Potency [7] | Potency [8] | Potency [9] | outcome [10] | Potency [11] | outcome [12] | outcome [13] | Potency [14] | Potency [15] | Potency [16] | Potency [17] | Potency [18] | Potency [19]

COc1ccc(C23Oc4cc(OC)cc(OC)c4[C@](O)([C@H](c4ccccc4)C2C(=O)NCCCCNC(=O)c2ccccc2)[C@@H]3O)cc1 (stereo partly specified)
inactive: Potency [1] | Potency [2] | Potency [3] | Potency [4] | Potency [5] | outcome [6] | Potency [7] | Potency [8] | Potency [9] | outcome [10] | Potency [11] | outcome [12] | outcome [13] | Potency [14] | Potency [15] | Potency [16] | Potency [17] | Potency [18] | Potency [19]

CCC[C@H]1CC[C@H]2[C@H](C)CCC[C@H]2N1
inactive: Potency [1] | Potency [2] | Potency [3] | Potency [4] | Potency [5] | outcome [6] | Potency [7] | Potency [8] | Potency [9] | outcome [10] | Potency [11] | outcome [12] | outcome [13] | Potency [14] | Potency [15] | Potency [16] | Potency [17] | Potency [18]

CC[N@@+]1([O-])C[C@]2(C)CC[C@@H](O)[C@@]34C5C[C@H]6CC[C@@]5(C(C[C@H]23)C41)[C@H](O)[C@@]6(O)CO (stereo partly specified)
inactive: Potency [1] | Potency [2] | Potency [3] | Potency [4] | outcome [6] | Potency [7] | Potency [8] | Potency [9] | outcome [10] | Potency [11] | outcome [12] | outcome [13] | Potency [14] | Potency [15] | Potency [16] | Potency [17] | Potency [18] | Potency [19]

CC1=CC2CC[C@@H]3[C@@H](C)C[C@H](C)[C@@H](C1)N23 (stereo partly specified)
inactive: Potency [1] | Potency [2] | Potency [3] | Potency [4] | Potency [5] | outcome [6] | Potency [7] | Potency [8] | Potency [9] | outcome [10] | Potency [11] | outcome [12] | outcome [13] | Potency [14] | Potency [16] | Potency [17] | Potency [18] | Potency [19]

CNCCc1c[nH]c2ccccc12
inactive: activity change, negative = inhibition [20] -6.51% | Potency [1] | Potency [3] | Potency [4] | Potency [5] | outcome [6] | Potency [7] | Potency [8] | Potency [9] | outcome [10] | Potency [11] | outcome [12] | outcome [13] | Potency [14] | Potency [15] | Potency [16] | Potency [17] | Potency [18] | Potency [19]
